# Experimental data reported in PubChem BioAssay (NCI).
# The panel holds about 79,000 compounds, 15% with a hit somewhere; the sample as a whole holds those more often. Values without a mark were called inactive. Activity calls are given as the source filed them. No stated cut-off is given here; in the data, active means growth inhibition above about 70%; inactive means the rest.
# Legend:
# [1] = NCI Yeast Anticancer Drug Screen. Data for the rad52 strain (AID 147);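 further: 0% = growth of vehicle-treated control cultures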; settings: S. cerevisiae rad52 mutant growth inhibition, hits give high values
# In short: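 Screen used a yeast mutant impaired in DNA repair. After compound exposure, growth was measured. Values reflect inhibition compared with vehicle-treated cells.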
# [2] = NCI Yeast Anticancer Drug Screen. Data for the wt1 strain (AID 149);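 further: 0% = growth of vehicle-treated wt1 cultures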; settings: S. cerevisiae wt1 strain (SPY 50644) growth inhibition, hits give high values
# In short: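 The wt1 strain was treated with compounds, and growth was compared with vehicle-treated cultures to give inhibition.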
# [3] = NCI Yeast Anticancer Drug Screen. Data for the rad50EPP+ strain (AID 151);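 further: 0% = growth of vehicle-treated control cultures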; settings: S. cerevisiae rad50 mutant strain, hits give high values
# In short: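 Exposing the rad50EPP+ strain to each compound, growth was compared with vehicle-only cultures to give inhibition.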
# [4] = NCI Yeast Anticancer Drug Screen. Data for the mgt1 strain (AID 153); settings: S. cerevisiae mgt1 mutant growth inhibition, hits give high values
# In short: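 Genetically defined yeast (mgt1) treated with compound; inhibition of growth expressed against vehicle-treated controls.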
# [5] = NCI Yeast Anticancer Drug Screen. Data for the rad50 strain (AID 155);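 further: 0% = growth of vehicle-only cultures of the same strain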; settings: S. cerevisiae rad50 strain growth inhibition, hits give high values
# In short: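 Cells are treated with compound, grown, and their growth is then scored against vehicle-only cultures of the same repair-deficient yeast strain.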
# [6] = NCI Yeast Anticancer Drug Screen. Data for the mec2-1 strain (AID 157); settings: S. cerevisiae mec2-1 strain, hits give high values
# In short: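 Readout is yeast growth inhibition, normalised to vehicle-treated controls, in the mec2-1 strain exposed to compound.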
# [7] = NCI Yeast Anticancer Drug Screen. Data for the rad14 strain (AID 159);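 further: 0% = growth of vehicle-treated control cultures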; settings: S. cerevisiae rad14 strain growth inhibition, hits give high values
# In short: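 Readout: yeast growth inhibition, referenced to vehicle-only cultures. Strain bears a defined alteration in DNA damage repair.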
# [8] = NCI Yeast Anticancer Drug Screen. Data for the sgs1 mgt1 strain (AID 161);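 further: 0% = growth of cultures given vehicle only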; settings: S. cerevisiae sgs1 mgt1 strain, hits give high values
# In short: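 Percent growth inhibition was derived by comparing compound-exposed mutant yeast with vehicle-exposed cultures. The strain carries alterations in DNA damage repair.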
# [9] = NCI Yeast Anticancer Drug Screen. Data for the CLN2oe strain (AID 163);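 further: 0% = growth of vehicle-only control cultures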; settings: S. cerevisiae CLN2oe strain, hits give high values
# In short: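 Values reflect how much compound exposure reduced yeast growth, referenced to vehicle-exposed cells. Assay organism is a strain with a defined genetic change affecting cell-cycle control.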
# [10] = NCI Yeast Anticancer Drug Screen. Data for the cln2 rad14 strain (AID 165);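 further: 0% = growth equal to vehicle treated cultures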; settings: S. cerevisiae cln2 rad14 strain, hits give high values
# In short: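 Relative to vehicle controls, growth inhibition of compound-treated cln2 rad14 yeast was recorded.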
# [11] = NCI Yeast Anticancer Drug Screen. Data for the bub3 strain (AID 167); settings: S. cerevisiae bub3 mutant strain, hits give high values
# In short: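 Part of a panel of yeast mutants defective in DNA damage repair or cell cycle regulation. Each strain is grown with compound, and inhibition is calculated relative to solvent-treated cultures.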
# [12] = NCI Yeast Anticancer Drug Screen. Data for the mlh1 strain (AID 171);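 further: 0% = growth of vehicle-treated control cultures of the same strain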; settings: S. cerevisiae mlh1 strain growth inhibition, hits give high values
# In short: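 Steps: expose the defined-mutant yeast strain to compound; expose a parallel culture to vehicle; measure growth; express compound effect as inhibition relative to the vehicle culture.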
# [13] = NCI Yeast Anticancer Drug Screen. Data for the sgs1 strain (AID 173);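 further: 0% = growth of vehicle-only control cultures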; settings: S. cerevisiae sgs1 mutant, hits give high values
# In short: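 Treat defined-mutant yeast with compound; measure growth; calculate inhibition relative to vehicle-treated cells.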
# [14] = NCI Yeast Anticancer Drug Screen. Data for the mlh1 rad18 strain (AID 175); settings: S. cerevisiae mlh1 rad18 strain growth inhibition, hits give high values
# In short: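 Test agents were incubated with a yeast strain of defined genotype (DNA damage repair defect). Inhibition of growth was derived by comparison with vehicle-exposed cultures.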
# [15] = NCI Yeast Anticancer Drug Screen. Data for the rad18 strain (AID 177); settings: S. cerevisiae rad18 mutant growth inhibition, hits give high values
# In short: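 A genetically defined yeast mutant impaired in DNA damage repair was treated with test compounds, then its growth was measured against cultures receiving vehicle alone.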
# [16] = at 5.0 µM (retest, dose inferred, filed as 0.5)
# [17] = at 50.0 µM (retest, dose inferred, filed as 5.0)
structure (smiles),measurement,setting,value
CCCNCC(=O)O[C@]1(CC)C(=O)OCc2c1cc1n(c2=O)Cc2cc3ccccc3nc2-1,growth inhibition,[1]; at 1.2 µM,80% (active)
same,growth inhibition,[1]; at 3.7 µM,90% (active)
same,growth inhibition,[1]; at 11.0 µM,94% (active)
same,growth inhibition,[1]; at 33.0 µM,95% (active)
same,growth inhibition,[1]; at 100.0 µM,96% (active)
same,growth inhibition,[2]; at 1.2 µM,13%
same,growth inhibition,[2]; at 3.7 µM,12%
same,growth inhibition,[2]; at 11.0 µM,28%
same,growth inhibition,[2]; at 33.0 µM,62%
same,growth inhibition,[2]; at 100.0 µM,85% (active)
same,growth inhibition,[3]; at 1.2 µM,29%
same,growth inhibition,[3]; at 3.7 µM,72% (active)
same,growth inhibition,[3]; at 11.0 µM,81% (active)
same,growth inhibition,[3]; at 33.0 µM,89% (active)
same,growth inhibition,[3]; at 100.0 µM,93% (active)
same,growth inhibition,[4]; at 1.2 µM,21%
same,growth inhibition,[4]; at 3.7 µM,25%
same,growth inhibition,[4]; at 11.0 µM,34%
same,growth inhibition,[4]; at 33.0 µM,63%
same,growth inhibition,[4]; at 100.0 µM,86% (active)
same,growth inhibition,[5]; at 1.2 µM,83% (active)
same,growth inhibition,[5]; at 3.7 µM,88% (active)
same,growth inhibition,[5]; [16],78% (active)
same,growth inhibition,[5]; at 11.0 µM,92% (active)
same,growth inhibition,[5]; at 33.0 µM,92% (active)
same,growth inhibition,[5]; [17],90% (active)
same,growth inhibition,[5]; at 50.0 µM,82.5% (active)
same,growth inhibition,[5]; at 100.0 µM,92% (active)
same,growth inhibition,[6]; at 1.2 µM,19%
same,growth inhibition,[6]; at 3.7 µM,33%
same,growth inhibition,[6]; [16],-5%
same,growth inhibition,[6]; at 11.0 µM,75% (active)
same,growth inhibition,[6]; at 33.0 µM,90% (active)
same,growth inhibition,[6]; [17],86% (active)
same,growth inhibition,[6]; at 50.0 µM,88.1% (active)
same,growth inhibition,[6]; at 100.0 µM,93% (active)
same,growth inhibition,[7]; at 1.2 µM,3%
same,growth inhibition,[7]; at 3.7 µM,0%
same,growth inhibition,[7]; at 11.0 µM,16%
same,growth inhibition,[7]; at 33.0 µM,66%
same,growth inhibition,[7]; at 100.0 µM,87% (active)
same,growth inhibition,[8]; [16],28%
same,growth inhibition,[8]; [17],82% (active)
same,growth inhibition,[8]; at 50.0 µM,79% (active)
same,growth inhibition,[9]; at 1.2 µM,31%
same,growth inhibition,[9]; at 3.7 µM,34%
same,growth inhibition,[9]; at 11.0 µM,41%
same,growth inhibition,[9]; at 33.0 µM,71% (active)
same,growth inhibition,[9]; at 100.0 µM,86% (active)
same,growth inhibition,[10]; [16],0%
same,growth inhibition,[10]; [17],51%
same,growth inhibition,[10]; at 50.0 µM,64.5%
same,growth inhibition,[11]; at 1.2 µM,17%
same,growth inhibition,[11]; at 3.7 µM,12%
same,growth inhibition,[11]; [16],-9%
same,growth inhibition,[11]; at 11.0 µM,28%
same,growth inhibition,[11]; at 33.0 µM,69%
same,growth inhibition,[11]; [17],68%
same,growth inhibition,[11]; at 50.0 µM,76.3% (active)
same,growth inhibition,[11]; at 100.0 µM,88% (active)
same,growth inhibition,[12]; at 1.2 µM,24%
same,growth inhibition,[12]; at 3.7 µM,7%
same,growth inhibition,[12]; at 11.0 µM,16%
same,growth inhibition,[12]; at 33.0 µM,61%
same,growth inhibition,[12]; at 100.0 µM,83% (active)
same,growth inhibition,[13]; at 1.2 µM,26%
same,growth inhibition,[13]; at 3.7 µM,30%
same,growth inhibition,[13]; at 11.0 µM,51%
same,growth inhibition,[13]; at 33.0 µM,82% (active)
same,growth inhibition,[13]; at 100.0 µM,90% (active)
same,growth inhibition,[14]; [16],2%
same,growth inhibition,[14]; [17],72% (active)
same,growth inhibition,[14]; at 50.0 µM,83.1% (active)
same,growth inhibition,[15]; at 1.2 µM,25%
same,growth inhibition,[15]; at 3.7 µM,34%
same,growth inhibition,[15]; at 11.0 µM,46%
same,growth inhibition,[15]; at 33.0 µM,75% (active)
same,growth inhibition,[15]; at 100.0 µM,84% (active)
CC(C)OP(=O)(OC(C)C)/C(Cl)=N/Nc1ccc([N+](=O)[O-])cc1,growth inhibition,[1]; at 1.2 µM,-10%
same,growth inhibition,[1]; at 3.7 µM,-6%
same,growth inhibition,[1]; at 11.0 µM,52%
same,growth inhibition,[1]; at 33.0 µM,90% (active)
same,growth inhibition,[1]; at 100.0 µM,95% (active)
same,growth inhibition,[2]; at 1.2 µM,-10%
same,growth inhibition,[2]; at 3.7 µM,-10%
same,growth inhibition,[2]; at 11.0 µM,19%
same,growth inhibition,[2]; at 33.0 µM,38%
same,growth inhibition,[2]; at 100.0 µM,85% (active)
same,growth inhibition,[3]; at 1.2 µM,25%
same,growth inhibition,[3]; at 3.7 µM,50%
same,growth inhibition,[3]; at 11.0 µM,93% (active)
same,growth inhibition,[3]; at 33.0 µM,96% (active)
same,growth inhibition,[3]; at 100.0 µM,96% (active)
same,growth inhibition,[4]; at 1.2 µM,-21%
same,growth inhibition,[4]; at 3.7 µM,-29%
same,growth inhibition,[4]; at 11.0 µM,16%
same,growth inhibition,[4]; at 33.0 µM,78% (active)
same,growth inhibition,[4]; at 100.0 µM,94% (active)
same,growth inhibition,[5]; at 1.2 µM,-10%
same,growth inhibition,[5]; at 3.7 µM,-21%
same,growth inhibition,[5]; [16],19%
same,growth inhibition,[5]; at 11.0 µM,61%
same,growth inhibition,[5]; at 33.0 µM,93% (active)
same,growth inhibition,[5]; [17],95% (active)
same,growth inhibition,[5]; at 50.0 µM,88.7% (active)
same,growth inhibition,[5]; at 100.0 µM,94% (active)
same,growth inhibition,[6]; at 1.2 µM,-5%
same,growth inhibition,[6]; at 3.7 µM,-3%
same,growth inhibition,[6]; [16],13%
same,growth inhibition,[6]; at 11.0 µM,52%
same,growth inhibition,[6]; at 33.0 µM,81% (active)
same,growth inhibition,[6]; [17],80% (active)
same,growth inhibition,[6]; at 50.0 µM,81% (active)
same,growth inhibition,[6]; at 100.0 µM,90% (active)
same,growth inhibition,[7]; at 1.2 µM,-8%
same,growth inhibition,[7]; at 3.7 µM,6%
same,growth inhibition,[7]; at 11.0 µM,24%
same,growth inhibition,[7]; at 33.0 µM,34%
same,growth inhibition,[7]; at 100.0 µM,80% (active)
same,growth inhibition,[8]; [16],6%
same,growth inhibition,[8]; [17],74% (active)
same,growth inhibition,[8]; at 50.0 µM,90.8% (active)
same,growth inhibition,[9]; at 1.2 µM,18%
same,growth inhibition,[9]; at 3.7 µM,20%
same,growth inhibition,[9]; at 11.0 µM,79% (active)
same,growth inhibition,[9]; at 33.0 µM,95% (active)
same,growth inhibition,[9]; at 100.0 µM,96% (active)
same,growth inhibition,[10]; [16],28%
same,growth inhibition,[10]; [17],80% (active)
same,growth inhibition,[10]; at 50.0 µM,89.2% (active)
same,growth inhibition,[11]; at 1.2 µM,-4%
same,growth inhibition,[11]; at 3.7 µM,3%
same,growth inhibition,[11]; [16],29%
same,growth inhibition,[11]; at 11.0 µM,86% (active)
same,growth inhibition,[11]; at 33.0 µM,95% (active)
same,growth inhibition,[11]; [17],95% (active)
same,growth inhibition,[11]; at 50.0 µM,91.6% (active)
same,growth inhibition,[11]; at 100.0 µM,95% (active)
same,growth inhibition,[12]; at 1.2 µM,13%
same,growth inhibition,[12]; at 3.7 µM,23%
same,growth inhibition,[12]; at 11.0 µM,86% (active)
same,growth inhibition,[12]; at 33.0 µM,96% (active)
same,growth inhibition,[12]; at 100.0 µM,94% (active)
same,growth inhibition,[13]; at 1.2 µM,28%
same,growth inhibition,[13]; at 3.7 µM,23%
same,growth inhibition,[13]; at 11.0 µM,94% (active)
same,growth inhibition,[13]; at 33.0 µM,97% (active)
same,growth inhibition,[13]; at 100.0 µM,98% (active)
same,growth inhibition,[14]; [16],47%
same,growth inhibition,[14]; [17],97% (active)
same,growth inhibition,[14]; at 50.0 µM,87.3% (active)
same,growth inhibition,[15]; at 1.2 µM,29%
same,growth inhibition,[15]; at 3.7 µM,28%
same,growth inhibition,[15]; at 11.0 µM,85% (active)
same,growth inhibition,[15]; at 33.0 µM,96% (active)
same,growth inhibition,[15]; at 100.0 µM,96% (active)
